High-throughput results as filed in PubChem BioAssay.
Dicer processing: inhibitors of human Dicer processing of pre-microRNA | Q9UPY3 | cat-ELCCA pre-miR-21 Dicer processing, chemiluminescence; stronger effect = higher value | z-score at 25 µM | 6% of 47,000 active | AID 1347074; in the data active = z-score above about 3, passing the limit was not always enough;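 note: higher signal means more uncleaved substrate so more Dicer inhibition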
Large screens that a line does not name were inactive. Many of the other results were omitted from the sample, so hits are more common in it than they were.

Cn1c(=O)n(Cc2ccccc2Br)c2ccccc21	none
CCOC(=O)c1sc2ccc(NC(C)=O)cc2c1C	none
COc1ccccc1-c1nnc(SCC(=O)c2ccccc2)o1	none
O=C(Nc1ccc(Cl)cc1)Nc1cc(C2CC2)nn1-c1ccccc1	none
CC(=O)Oc1cccc(N2C(=O)C3C4c5ccccc5C(c5ccccc54)C3C2=O)c1 (centres undefined)	none
CCOc1ccc(C2C3=C(CC(C)(C)CC3=O)Nc3nc(C)nn32)cc1 (centres undefined)	none
O=C(c1cccnc1)N(c1ccc2oc(=O)sc2c1)S(=O)(=O)c1ccc(F)cc1	Dicer processing 11
Nc1c2cnc(N3CCCC3)nc2nc(=O)n1-c1ccc(Cl)cc1	none
O=c1cc(-c2ccc(O)c(O)c2)oc2cc(O)cc(O)c12	Dicer processing 11.6
Cc1ccc(-n2c(C(C)(C)C)cs/c2=N/c2ccccn2)cc1C	none
Cc1ccc(NC2=NC(c3ccccc3)n3c(nc(C)cc3=O)N2)c(C)c1 (centres undefined)	none
O=C(Nc1ccc2c(c1)CS(=O)(=O)C2)c1cccs1	none
N#CCC(=O)Nc1cc(C(F)(F)F)ccc1Cl	none
O=C(CSc1nc2ccccc2nc1N1CCOCC1)NC1CCCC1	none
COc1ccc(Br)cc1CN1CCN(Cc2ccc3c(c2)OCO3)CC1	none
CCN(CC)S(=O)(=O)c1ccc2c(c1)C(=O)c1cc(S(=O)(=O)N(CC)CC)ccc1-2	none
CCCSc1ccc([N+](=O)[O-])c(NC(=NCCS(=O)(=O)O)NC(=O)OC)c1	none
CCOC(=O)NC(=S)NCCc1c[nH]c2ccccc12	none
O=C(CC1(O)C(=O)Nc2ccccc21)c1ccc(C2CCCCC2)cc1 (centres undefined)	Dicer processing 4.2
c1ccc2c(c1)NC(c1c[nH]c3ccccc13)N2	none
CC(=O)c1nnn(-c2cc(C(F)(F)F)cc(C(F)(F)F)c2)c1C	none
CC1(CO)CSC(Nc2ccc(F)cc2)=N1 (centres undefined)	none
O=C(Nc1ncc(Cc2ccc(F)cc2)s1)c1ccc(Br)cc1	Dicer processing 4.1
COc1ccc(C2Oc3ccccc3C3CC(c4ccc(C)o4)=NN32)cc1OC (centres undefined)	none
CCOCCOC(=O)C1=C(C)NC2=C(C(=O)CC(C)(C)C2)C1c1ccc(CC)cc1 (centres undefined)	none
Cc1cc(C)c(-n2c(SCC(=O)c3ccc(C#N)cc3)n[nH]c2=O)c(C)c1	none
O=C1CSC(=O)N1c1ccc(Cl)cc1	none
C/C(=N/OC(=O)Nc1ccccc1Cl)C1CC1	none
CCSc1nccc(C(F)(F)F)c1C(=O)N(CC)c1c(C)cccc1C	none
CCCCCOC(=O)C1=C(C)NC2=C(C(=O)CCC2)C1c1ccc(OC)c(Br)c1 (centres undefined)	none
Cc1ccc(F)cc1NC(=O)Nc1cc(C(C)(C)C)on1	none
CCc1ccccc1N=C(N)N=C(N)N	Dicer processing 5.5
O=C1C2C3c4ccccc4C(CO)(c4ccccc43)C2C(=O)N1c1ccccc1Cl (centres undefined)	none
COC(=O)c1sc(N2C(=O)C(=O)/C(=C(/O)c3ccc(Cl)cc3)C2c2ccc(OC)cc2)nc1C (centres undefined)	none
CC1=C(C(=O)OCC(C)C)C(c2cccs2)C2=C(CCCC2=O)N1 (centres undefined)	none
O=C(Nc1nc(-c2ccc(F)c(F)c2)cs1)Nc1ccc(Cl)cc1Cl	none
O=C(c1cnc2cc(-c3ccccc3)nn2c1)c1cc(Br)ccc1O	Dicer processing 3.3
CCN(CC)C(=O)c1cc2sccc2s1	Dicer processing 3.1
C=CCN1C(=O)C2(/C(=C(/O)c3ccccc3)C(=O)C(=O)N2CCN2CCOCC2)c2ccccc21 (centres undefined)	none
C/C(=N\Nc1nc(-c2ccc(Cl)cc2)cs1)c1ccc(C)nc1	none
Cc1ccccc1OCC(O)Cn1c(CO)nc2ccccc21 (centres undefined)	none
COc1ccc(-c2n[nH]c(C)c2-c2ccc(F)cc2)c(O)c1	none
Cc1nn(C)c(C)c1NC(=O)CCSc1nc(-c2ccco2)cc(C(F)(F)F)n1	Dicer processing 3
CCOC(CN(C(=O)c1ccc(C)cc1)c1ccc(F)cc1)OCC	Dicer processing 4.6
CCN(C(=O)Cn1cc(C(=O)C2CC2)c2ccccc21)c1ccccc1	none
CC12N=NCC1C(=O)N(c1ccc(F)cc1)C2=O (centres undefined)	none
Brc1cccc(CN2CCN(Cc3ccncc3)CC2)c1	none
C#CC(CC)(CC)NC(=O)C(CC)c1ccccc1 (centres undefined)	none
c1ccc(CNc2nc3ccccc3n2CCN2CCOCC2)nc1	Dicer processing 5.4
CCOC(=O)NNC(=S)Nc1ccc(Cl)cc1	none
O=C(c1ccncc1)N(c1ccc2oc(=O)sc2c1)S(=O)(=O)c1ccc(Cl)cc1	none
COC(=O)C1C2C=CC3(CN(c4ccc(Cl)cc4)C(=O)C13)O2 (centres undefined)	none
CC1=NN(c2nc(C)cc(C)n2)C(=O)C1C (centres undefined)	none
CC(=O)NC(CC#N)[C@@H](OC(C)=O)[C@H](OC(C)=O)[C@@H](COC(C)=O)OC(C)=O (some centres undefined)	none
COc1ccc(C2C(C(=O)OC3CCCCC3)=C(C)NC3=C2C(=O)CC(C)(C)C3)cc1O (centres undefined)	none
CO/N=C1\CCCc2c(C(=O)N/N=C/c3cccs3)sc(SC)c21	none
N#Cc1nc(COc2ccccc2Cl)oc1N1CCOCC1	none
Cc1ccc(S(=O)(=O)Nc2ccc3c(c2)Cc2cc(Br)ccc2-3)cc1	Dicer processing 3.4
COc1ccc(C2CC(=O)c3cnc(N4CCN(Cc5ccc6c(c5)OCO6)CC4)nc3C2)cc1 (centres undefined)	none
CSc1ccc(OS(=O)(=O)c2cc(S(=O)(=O)c3ccccc3)cs2)cc1	none
Clc1nc(NCCN2CCOCC2)nc(N2CCC(Cc3ccccc3)CC2)n1	none
c1ccc(-c2noc(CSc3nnc(-c4ccco4)n3-c3ccccc3)n2)cc1	none
CCCCCCn1c(NCc2cccs2)nc2ccccc21	none
Cc1cccc(Nc2nc(-c3c(C)nc4ccccn34)cs2)c1	Dicer processing 4.6
C/C(=N\O)C(C)(C)Nc1cc(C(F)(F)F)cc(C(F)(F)F)c1	none
CCN1C(=O)C2(/C(=C(/O)c3ccc(OC)cc3)C(=O)C(=O)N2CCN(C)C)c2ccccc21 (centres undefined)	Dicer processing 4.3
O=C(COC(=O)C1C2CCC(C2)C1C(=O)c1ccccc1)c1ccc(Cl)cc1 (centres undefined)	none
CC(C)N(CCC#N)C(=O)Nc1ccc(F)cc1	none
COc1ccccc1C1C(C(=O)OC(C)C)=C(C)NC2=C1C(=O)CC(c1ccccc1)C2 (centres undefined)	none
O=C(c1nc2ncccn2n1)N1CCN(C(c2ccccc2)c2ccccc2)CC1	none
O=C(N=S1CCN(c2ncc(C(F)(F)F)cc2Cl)CC1)c1ccccc1	none
CC(C)(C)C(=O)NC(=S)Nc1cc(C(F)(F)F)cc(C(F)(F)F)c1	none
COCCOC(=O)C1=C(C)NC2=C(C(=O)CC(C)(C)C2)C1c1ccc(OC)c(OC)c1 (centres undefined)	Dicer processing 3.7
COc1cccc2c1OC(c1ccncc1)N1N=C(c3cc(C)ccc3O)CC21 (centres undefined)	none
Cc1ccc(Oc2ncccc2[N+](=O)[O-])c([N+](=O)[O-])n1	none
Cn1cc(Cl)c(/C=C(\C#N)C(=O)c2ccc(Cl)cc2)n1	none
Nc1ncnc2c1nc(N/N=C/c1ccncc1)n2[C@H]1O[C@@H](CO)[C@H](O)[C@@H]1O	none
CC(=O)OC[C@H]1O[C@@H](OC(C)=O)[C@H](N2C(=O)c3ccccc3C2=O)[C@@H](OC(C)=O)[C@@H]1OC(C)=O	none
CC(C)S(=O)(=O)c1csc(NC(=O)Nc2cc(Cl)ccc2Cl)c1Cl	Dicer processing 5.3
CCCc1cc(-c2n[nH]c(C)c2-c2ccc(C(=O)OCC)o2)c(O)cc1O	Dicer processing 3.9
CN1C2C=C(N(CCc3ccccc3)C(=O)c3ccccc3)CC1CC2 (centres undefined)	Dicer processing 3.1
CCCCc1ccc(NC(=O)Nc2cc(C(C)(C)C)nn2C)cc1	none
COc1cccc(OCC(F)(F)F)c1C#N	none
Cc1oc(S(=O)(=O)N2CCCCC2)cc1C(=O)Nc1ccccc1	none
